Screening data: PubChem, National Center for Advancing Translational Sciences (NCATS)
Pf growth 48h = inhibits P. falciparum growth in the first generation, 48 h. P. falciparum luciferase growth in erythrocytes, 48 h. Potency, µM (series often up to 28.7 µM), inactives show top-dose activity change, negative = inhibition, usual class: inhibitors. actives 5.9% (n = 310,000); note: % is set by controls: 0 for no effect and ±100 for the full control effect
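Luciferase-expressing parasites in RBCs, 2% Hct / 0.1% parasitemia final; RPMI 1640 + 0.5% Albumax; 37 C, 5% CO2, one generation; luminescence read-out, lower signal = inhibition.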
SARS PLpro yeast = SARS-CoV PLP inhibition in yeast; actives 0.19% (n = 330,000); S. cerevisiae expressing SARS-CoV PLpro, growth rescue; Potency, µM (highest dose often 32.9 µM), for inactives: top-dose activity, positive = growth rescue, actives largely listed as activators; AID 485353; calls by dose curve; note: 0% is about no effect; nearly all actives have a fitted effect of over 55% in size
Pf growth 96h = P. falciparum growth inhibition at 96 hour, primary screen for plastid delayed-death inhibitors; P. falciparum luciferase reporter growth, 96 h; Potency, µM (titrated, usually from 28.7 µM), for the others: top-dose activity change, negative = inhibition, usual class: inhibitors; actives 6.9% (n = 320,000); AID 504834; note: % is set by controls: 0 for no effect and ±100 for the full control effect
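Two-generation exposure (96 h) targets delayed-death phenotype. Reporter parasites carrying integrated firefly luciferase, in red cells at 2% hematocrit and 0.05% parasitemia final, kept at 37 C, 5% CO2; luminescence loss indicates inhibition.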
Sm TGR block = S. mansoni TGR enzyme inhibition; Q962Y6; purified TGR, DTNB reduction, TNB absorbance 405 nm; Potency, µM (series often up to 114 µM), inactives show at the highest dose activity change, negative = inhibition, hits mostly inhibitors; actives 3% (n = 360,000); note: % is set by controls: 0 for no effect and ±100 for the full control effect; nearly all actives have a fitted effect of over 60% in size
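TGR 20 nM + NADPH 100 uM (dispensed conc.), cpd preinc 15 min RT; start with NADPH (500 uM addition) then DTNB (15 mM addition). Kinetic TNB absorbance, 405 nm filter. Four-parameter Hill fit across titration.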
The depositor's hits bear a star; ? = inconclusive; nt = not tested or not shown; [ ] = remark or other dose. An excerpt weighted towards active compounds, which were near 12% of everything screened. Unless noted, calls come from the whole dose curve; as a rule, active = well fitted curve in the direction sought with a large enough effect; inconclusive = small, poorly fitted or top-dose-only effect, or another doubt; inactive = no such curve, though single readings can be large; an effect the other way counts as inactive or inconclusive. Potency is the fitted concentration of half-maximal effect.

SMILES | Pf growth 48h | SARS PLpro yeast | Pf growth 96h | Sm TGR block
CNc1oc(-c2ccc(Cl)cc2)nc1P(=O)(c1ccccc1)c1ccccc1 | ? | -24% | 15µM* | 0%
CCOC(=O)C1CCCN(C2CC(=O)N(c3ccc(C(C)C)cc3)C2=O)C1 (stereo not drawn) | -8% | -6% | 32% | ?
COc1cc2cc(CCO)oc(=O)c2cc1OC | nt | 0% | nt | nt
COc1ccc(CSc2nc(O)cc(=O)n2CC(C)C)cc1F | 6% | 1% | 15% | -17%
CCOc1ccc(S(=O)(=O)Nc2cc(SCC(=O)O)c(O)c3ccccc23)cc1 | 10µM* | -32% | 1.9µM* | 7.1µM*
COc1ccc(N2CCN(C(=O)COc3ccccc3C#N)CC2)cc1 | nt | nt | nt | -4%
Clc1ccc(C(c2ccccc2Cl)C(Cl)Cl)cc1 (stereo not drawn) | 10µM* | nt | ? | 0%
COc1ccccc1N1CCN(C(=O)C2CCN(S(=O)(=O)c3cccs3)CC2)CC1 | nt | nt | nt | -4%
COc1cccc(CC2(CO)CCCN(Cc3cn[nH]c3C3CCCCC3)C2)c1 (stereo not drawn) | ? | 0% | ? | -4%
CC1CCCC(NC(=O)CN2C(=O)c3cccnc3Oc3ccc(Cl)cc32)C1C (stereo not drawn) | ? | -11% | 24% | -3%
CCOc1ccc(NC(=O)COC(=O)CCC(=O)c2cccs2)cc1 | 6% | -11% | -16% | -8%
Nc1ccc(C(=O)N2CCN(S(=O)(=O)c3ccc(Cl)s3)CC2)cc1[N+](=O)[O-] | -17% | 0% | ? | 1%
COc1cc(OC)cc(C(=O)N2CCN(C(=O)c3cccnc3)CC2)c1 | ? | 7% | 15µM* | 75%
CCOC(=O)Cc1cnc(NC(=O)CSc2nc(C(C)C)cc(=O)[nH]2)s1 | 0% | 4% | ? | -14%
O=C(O)CCn1cc(C=C2C(=O)NC(=O)NC2=O)c(-c2ccc(Br)cc2)n1 | ? | -2% | 14% | 0%
Cc1cccc(Cn2c(=O)n(Cc3ccc(C(=O)NC4CCN(Cc5ccccc5)CC4)cc3)c(=O)c3ccccc32)c1 | nt | nt | nt | 10%
Cc1cc(C)c(S(=O)(=O)N2CCCCC2)c(C)c1N(C)S(=O)(=O)c1ccc(Cl)cc1 | 9.3µM* | -3% | ? | -1%
CC(C)OC(=O)C(C(=O)C(F)(F)F)c1cc(NS(=O)(=O)c2ccc3ccccc3c2)c2ccccc2c1O (stereo not drawn) | 9.3µM* | -65% | 3.3µM* | -16%
CC1=C(C(=O)OC2CCCCC2)C(c2ccccc2)NC(=O)N1 (stereo not drawn) | 8% | 3% | 9.3µM* | 4%
COc1ccc(Nc2ccccc2NC(=O)c2ccccc2Br)cc1 | 1.7µM* | -3% | 2.1µM* | 1%
Cc1ccc(CCNC(=O)CCCn2c(=O)c3ccccc3n(Cc3ccccc3C)c2=O)cc1 | nt | nt | nt | -2%
Cc1ccc(NC(=S)NC(=O)/C=C/c2ccco2)c(O)c1 | 247% | -2% | 45%[1.15 µM] | 18µM*
CCCc1cc(=O)oc2cc(C)cc(OCC(=O)Nc3ccccn3)c12 | 0.93µM* | -7% | 0.66µM* | -1%
O=C(CCc1ccccc1)NCc1ccncc1 | 10% | -2% | 3.7µM* | -1%
COC(=O)c1ccc(CSc2ccc3nnc(-c4cccnc4)n3n2)o1 | 11% | 7% | 10% | 40µM*
SMILES | Pf growth 48h | SARS PLpro yeast | Pf growth 96h | Sm TGR block
Ic1ccccc1CN[C@@H]1C2CCN(CC2)[C@@H]1C(c1ccccc1)c1ccccc1 | 2.6µM* | nt | 2.9µM* | -9%
COc1ccc(OC)c(CN2CCN(C(=O)c3cc(S(=O)(=O)Nc4ccccc4OC)ccc3C)CC2)c1 | ? | 0% | 3.3µM* | ?
COc1ccc(S(=O)(=O)Nc2cc(C)c(O)c(S(=O)(=O)c3ccccc3)c2)cc1 | 5% | -2% | 29% | 56µM*
COCCNC(=O)Cn1nc(N2CCN(c3ccccc3OC)CC2)ccc1=O | nt | nt | nt | 3%
CCOC(=O)c1cc2c(nc1NC(=S)Nc1ccccc1)CC(C)(C)OC2 | -13% | -1% | 10µM* | -3%
CCN1CCSc2ccc(C(=O)NC(C)c3ccccc3)cc21 (stereo not drawn) | nt | nt | nt | -4%
O=C(Nc1ccc(F)cc1F)NC1CCCCCCC1 | 66% | 0% | -17% | 5%
CC(CCc1ccccc1)NC(=O)Cc1ccccc1 (stereo not drawn) | 8% | 11% | 25% | 2%
CCOc1ccc(-n2c(SCC(=O)NCC3CCCO3)nc3c([nH]c4ccccc43)c2=O)cc1 (stereo not drawn) | nt | nt | nt | 9%
